This passage reports Potency results from PubChem BioAssay (NCATS).

Results filed as inconclusive are left out. Calls of active or inactive are those of the source. The call rests on the fitted dose curve; in most records, active means well fitted cell-killing curve with a large enough effect; inconclusive means small, poorly fitted or top-dose-only effect; inactive means flat fitted curve, though single readings scatter.
Potency means the concentration at half of the fitted maximal effect.

The test can be described thus: Cell Viability - LYMP2-010 (AID 981). Further: nearly all actives have a fitted effect of over 55% in size. The conditions noted are these: LYMP2-010 lymphoblastoid cell viability, qHTS; series mostly up to 92.2 µM. The source says:
NIH Chemical Genomics Center [NCGC]
NIH Molecular Libraries Screening Centers Network [MLSCN]
National Institutes of Environmental Health Sciences [NIEHS]
National Toxicology Program [NTP]
We have developed a 1536-well cell-based assay for quantitative high throughput screening (qHTS) against a number of cell lines to determine in vitro cytotoxicity of small molecules. This particular assay uses a human lymphoblastoid cell line (LYMP2-010) purchased from Coriell Institute for Medical Research.
NCGC Assay Protocol Summary:
The CellTiter-Glo luminescent cell viability assay (Promega) is a homogeneous method to measure the number of viable cells in culture. The end point readout of this assay is based on quantitation of intracellular ATP, an indicator of metabolic activity, using the luciferase reaction. Luciferase catalyzes the oxidation of beetle Luciferin to oxyluciferin and light in the presence of ATP. The luminescent signal is proportional to amount of ATP present.
Using the CellTiter-Glo luminescent cell viability assay, the amount of cellular ATP was measured in the lymphoblastoid cell line with complete culture medium following compound treatment for 24 hours. The assay was performed in opaque white Kalypsys 1536-well plates. In the screen, tetraoctylammonium bromide was used as positive control. Library compounds were measured for their ability to cause acute toxicity in the cell line, as reflected by a decrease in intracellular ATP levels, in a concentration-dependent manner. […] AC50 values were determined from concentration-response data modeled with the standard Hill equation.
qHTS protocol for CellTiter Glo lymphoblastoid cellular assay
[Step] [Parameter] [Value] [Description]
1. Reagent; 5 uL; 2500 lymphoblastoid cells/well
2. Time; 5 hr; 37 C incubation
4. Controls; 23 nL; Tetraoctylammonium bromide 6.4pM to 92 uM
5. Time; 24 hr; 37 C incubation
6. Reagent; 5 uL; CellTiter Glo reagent
7. Time; 30 min; Room Temperature
8. Detection; Luminescence; Viewlux plate reader
Keywords: cell viability, cytotoxicity, lymphoblastoid cell line, luminescence, NTPHTS, NTPHTS_NCGC, NIEHS, DSSTox, MLSMR, MLSCN, NIH Roadmap, qHTS, NCGC
`CC[n+]1c(-c2ccccc2)c2cc(N)ccc2c2ccc(N)cc21`: the Potency was 12.6 µM (active).

Take `CN(C)C(=S)SSC(=S)N(C)C`: the Potency is 0.251 µM (active).

Consider `CCCCCCCCCCCC[N+](C)(C)CCOc1ccccc1`, for which the Potency was 39.8 µM (active).

On to `COP(=O)(OC)OC=C(Cl)Cl`, for which the Potency result is “inactive”.

`Oc1ccc(Cl)cc1Sc1cc(Cl)ccc1O`: the Potency is 39.8 µM (active).

On to `C[C@@H]1C[C@@H]([C@H](O)CC2CC(=O)NC(=O)C2)C(=O)[C@@H](C)C1`, for which the Potency was 1 µM (active).

As to `O=C(CCl)c1ccc(Cl)cc1Cl`, the Potency was 2.51 µM (active).

As to `COC(=O)C1=C(C)NC(C)=C(C(=O)OC)C1c1ccccc1[N+](=O)[O-]`, the Potency is 39.8 µM (active).

As to `CNC(=O)Oc1cccc2ccccc12`, the Potency result was “inactive”.

In the case of `Oc1c(Br)cc(Br)cc1Br`, the Potency entry was “inactive”.
